Screening data as filed in PubChem.
EPAC2 antagonist: qHTS for Antagonist of cAMP-regulated guanine nucleotide exchange factor 2 (EPAC2): primary screen | Rap guanine nucleotide exchange factor 4 (Homo sapiens), Q8WZA2 | EPAC2 GEF exchange of Rap1B-BODIPY-GDP, fluorescence | Potency, µM (series often up to 114 µM), without a hit: at the top dose activity, negative = inhibition, hits mostly inhibitors | 0.18% of 360,000 active | AID 720708, 2013; further: on the % scale 0 is the no-effect control and ±100 the full control effect; nearly all actives have a fitted effect of over 45% in size
Target sequence (Q8WZA2 whole entry, looked up): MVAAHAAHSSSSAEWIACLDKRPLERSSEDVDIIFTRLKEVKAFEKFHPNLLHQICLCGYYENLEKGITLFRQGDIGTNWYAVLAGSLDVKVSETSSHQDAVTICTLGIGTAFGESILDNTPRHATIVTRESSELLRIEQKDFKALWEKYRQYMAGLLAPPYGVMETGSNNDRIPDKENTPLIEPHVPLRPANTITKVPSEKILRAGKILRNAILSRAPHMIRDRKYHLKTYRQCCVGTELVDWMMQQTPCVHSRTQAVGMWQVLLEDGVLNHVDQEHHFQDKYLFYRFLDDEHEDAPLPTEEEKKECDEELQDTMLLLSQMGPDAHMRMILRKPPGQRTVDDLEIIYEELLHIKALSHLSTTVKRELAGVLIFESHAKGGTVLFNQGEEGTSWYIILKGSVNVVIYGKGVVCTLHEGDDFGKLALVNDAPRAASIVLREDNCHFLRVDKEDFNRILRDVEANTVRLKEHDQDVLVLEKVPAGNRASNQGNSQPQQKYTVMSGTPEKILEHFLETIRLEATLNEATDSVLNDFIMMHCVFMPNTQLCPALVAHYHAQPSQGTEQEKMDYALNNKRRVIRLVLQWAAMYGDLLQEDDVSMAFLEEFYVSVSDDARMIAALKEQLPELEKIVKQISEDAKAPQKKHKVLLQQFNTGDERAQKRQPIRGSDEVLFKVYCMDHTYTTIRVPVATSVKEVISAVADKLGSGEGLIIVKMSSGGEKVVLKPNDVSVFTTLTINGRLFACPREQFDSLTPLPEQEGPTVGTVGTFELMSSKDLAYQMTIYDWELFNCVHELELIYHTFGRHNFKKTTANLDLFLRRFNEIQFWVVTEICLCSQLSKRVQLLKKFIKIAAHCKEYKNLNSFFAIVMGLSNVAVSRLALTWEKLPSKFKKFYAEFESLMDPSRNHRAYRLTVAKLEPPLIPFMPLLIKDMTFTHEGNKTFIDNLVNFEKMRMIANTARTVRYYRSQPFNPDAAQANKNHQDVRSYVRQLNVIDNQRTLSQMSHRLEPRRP
EPAC1 antagonist: qHTS for Antagonist of cAMP-regulated guanine nucleotide exchange factor 3 (EPAC1): primary screen. Rap guanine nucleotide exchange factor 3 (Homo sapiens), O95398. EPAC1 GEF assay, Rap1b-BODIPY-GDP exchange fluorescence. Potency, µM (doses to about 115 µM), without a hit: at the top dose activity change, negative = inhibition, most hits filed as inhibitors. 0.14% of 360,000 active. AID 720709, 2013;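 further: plate controls were vehicle for no effect and positive control for full effect; nearly all actives have a fitted effect of over 50% in size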
USP1-UAF1 inh: Inhibitors of USP1/UAF1: Primary Screen; Ubiquitin carboxyl-terminal hydrolase 1 (Homo sapiens), O94782; recombinant USP1/UAF1, Ub-Rhodamine cleavage fluorescence; Potency, µM (top dose mostly 57.1 µM), inactives show at the highest dose activity change, negative = inhibition, actives largely listed as inhibitors; 0.23% of 390,000 active; further: on the % scale 0 is the no-effect control and ±100 the full control effect; nearly all actives have a fitted effect of over 60% in size
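In this screen, compounds sit with the deubiquitinase complex (1nM) for 15 min at room temperature before Ub-Rho is added at 150nM final. Fluorescence rise is then followed for 6 reads every 60 seconds.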
ALOX12 inh: Primary qHTS assay for inhibitors of human arachidonate 12S-lipoxygenase (ALOX12): Round 2; Polyunsaturated fatty acid lipoxygenase ALOX12 (Homo sapiens), P18054; Potency, µM (highest dose often 108 µM), without a hit: top-dose activity change, negative = inhibition, actives largely listed as inhibitors; AID 1671190, 2021; purified 12hLO, xylenol orange hydroperoxide absorbance; 1.1% of 580,000 active; further: on the % scale 0 is the no-effect control and ±100 the full control effect
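Purified human 12hLO (150 nM final) in 25 mM Hepes, 0.01% Triton X-100, pH 7.0 was preincubated 15 min at room temperature with compound. Then 40 uM arachidonic acid was added, 30 min. Hydroperoxide was read by Fe-XO absorbance ratio 573/405 nm.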
EPAC2 ag: qHTS for Agonist of cAMP-regulated guanine nucleotide exchange factor 4 (EPAC2): primary screen; EPAC2 activation, biochemical qHTS; response scale: 100% = 6.5 mM cAMP response; Potency, µM (series often up to 154 µM), without a hit: top-dose activation, usual class: activators; 0.079% of 360,000 active; further: nearly all actives have a fitted effect of over 50% in size
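Compounds were titrated in qHTS against a Rap1B-BODIPY-GDP (250 nM) complex with EPAC2 (100 nM) and GDP (50 uM). BODIPY-GDP release tracked at 480/540 nm over 30 min at room temperature, normalized to 6.5 mM cAMP.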
EPAC1 ag: qHTS for Agonist of cAMP-regulated guanine nucleotide exchange factor 3 (EPAC1): primary screen; Rap guanine nucleotide exchange factor 3 (Homo sapiens), O95398; EPAC1 agonist qHTS, biochemical assay; response scale: 100% = response to 6.5 mM cAMP; Potency, µM (series often up to 154 µM), for the others: top-dose activation, actives largely listed as activators; 0.073% of 360,000 active; further: nearly all actives have a fitted effect of over 60% in size
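Compounds were pinned as a concentration titration into mixtures of EPAC1 (100 nM), BODIPY-GDP-loaded Rap1B (250 nM) and GDP (50 uM). After 5 min at room temperature, fluorescence was followed for 30 min; activity was scaled to 6.5 mM cAMP.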
The depositor's hits bear a star; ? = inconclusive; . = no result shown; ! = not confirmed by another sample; [ ] = another dose, or the depositor's remark. Compounds with a hit are over-represented: about 1.3% of the library has one in this group of screens. The call rests on the fitted dose curve; in most records, active means well fitted curve in the direction sought with a large enough effect; inconclusive means small, poorly fitted or top-dose-only effect, or another doubt; inactive means no such curve, though single readings can be large; an effect the other way counts as inactive or inconclusive. Potency means the concentration at half of the fitted maximal effect.

SMILES | EPAC2 antagonist | EPAC1 antagonist | USP1-UAF1 inh | ALOX12 inh | EPAC2 ag | EPAC1 ag
O=[N+]([O-])c1cc(Cl)cc(/C=N/NC(=S)Nc2ccc(S(=O)(=O)N3CCOCC3)cc2)c1O | 56µM* | ? | ? | ? | -11% | -10%
CC(C)CC1C(=O)N(Cc2cn(CCC3OCCO3)nn2)CCS(=O)(=O)N1Cc1ccc(-c2ccc(F)cc2)cc1 (centres undefined) | 13µM* | -8% | -17% | -5% | 1% | -15%
CCNC(=O)NC(=O)C(C)OC(=O)c1cc(C)nc2ccccc12 (centres undefined) | . | . | . | 13% | . | .
c1csc(-c2nc3ccccn3c2NC2CCCCC2)c1 | ? | -17% | -10% | -19% | -4% | 7%
COC(=O)c1cccc(NC(=O)CSc2nc(=O)[nH]nc2C)c1 | . | . | . | -23% | . | .
COc1ccc(-n2c(-c3ccc(Br)cc3)n[nH]c2=S)cc1 | 11% | -4% | -18% | ? | 3% | 2%
Cc1noc(C)c1-c1nccc(NC2CC2)n1 | . | . | . | 7.1µM* | . | .
CC(C)(Sc1ccc(CCN(CCCCC2CCCCC2)C(=O)NC2CCCCC2)cc1)C(=O)O | 56µM* | -11% | ? | ? | -13% | -21%
O=C(NC(=S)Nc1ccc(S(=O)(=O)Nc2nccs2)cc1)c1ccc(F)c(F)c1 | 8% | 23% | -10% | 10µM* | 3% | -10%
O=C(CCNS(=O)(=O)c1ccc2c(c1)CCN2C(=O)C1CC1)Nc1ccc(F)c(Cl)c1 | . | . | . | 13% | . | .
COc1cccc(Nc2nc(-c3ccccc3)cs2)c1 | . | . | . | 1µM* | . | .
O=C(Nc1ccc(Br)cc1)C(Nc1ccccc1)c1ccccc1F (centres undefined) | . | . | . | -8% | . | .
COc1ccccc1N1CCN(Cc2cc(Br)c(O)c3ncccc23)CC1 | 20% | -8% | -5% | 35µM* | -1% | 4%
COC1=C(Br)C(=O)c2nc(C)ccc2C1=O | ? | ? | 25µM* | ? | 18% | 5%
COc1cc(/C=C2\SC(=S)N(NS(=O)(=O)c3ccc(C)cc3)C2=O)cc(OC)c1OC | 50µM* | 79µM* | -13% | ? | -4% | -1%
COCc1nnc(NC(=O)Cn2ccc3cc(OC)ccc32)s1 | . | . | . | -18% | . | .
O=c1[nH]c2c(s1)C=Nc1ccccc1N2 | 51% | 30% | 28µM* | -4% | ? | 27%
O=C(Nc1ccc(N2CCOCC2)cc1)c1ccc2nc(-c3ccco3)c(-c3ccco3)nc2c1 | 17% | 1% | -4% | -27% | 3% | -6%
Cc1csc(/C(C#N)=C\C2=Cc3cc(Cl)ccc3OC2)n1 | . | . | . | 50µM* | . | .
CCOC(=O)C1=C(C)N=c2s/c(=C\c3ccc(OCC(=O)O)cc3)c(=O)n2C1c1ccc(Cl)cc1 (centres undefined) | 24% | ? | ? | ? | -28% | 18%
N#C/C(=C/c1ccccc1)c1nc(-c2ccc3c(c2)-c2ccccc2C3)cs1 | . | . | . | -11% | . | .
COc1ccccc1CNCCCO | . | . | . | -8% | . | .
O=C(c1n[nH]c(=O)c2ccccc12)N1CCC(n2c(=O)[nH]c3ccccc32)CC1 | . | . | . | 8% | . | .
O=C(NC1CCC1)c1ccc2c(c1)C1(CCN(CC3CC3)C1)CN2Cc1ccccc1 (centres undefined) | . | . | . | 33%[176 µM] | . | .
Cc1ccc2nc(C3CCN(Cc4ccc(-c5cccs5)cc4)CC3)[nH]c(=O)c2c1 | . | . | . | 35µM*! | . | .
SMILES | EPAC2 antagonist | EPAC1 antagonist | USP1-UAF1 inh | ALOX12 inh | EPAC2 ag | EPAC1 ag
O=C1Nc2ccccc2CCC1n1nc(-c2ccc(Br)cc2)ccc1=O (centres undefined) | . | . | . | -1% | . | .
CCOC(=O)NC1(NC(C)C)Oc2ccccc2O1 | 17% | -18% | -19% | 25µM* | 1% | 1%
CCOc1ccc(-c2nc(=S)[nH][nH]2)cc1 | -5% | 0% | -7% | 25µM* | 9% | 4%
CCc1ccc(C(=O)C(C)OC(=O)c2ccc(OCC(N)=O)cc2)cc1 (centres undefined) | . | . | . | 1% | . | .
Cc1cc(SCC(=O)N/N=C/c2ccc(O)c(O)c2)c(C)cc1Br | -19% | -18% | -18% | 6.3µM* | 10% | 11%
COc1cc(/C=C(\C#N)c2ccc(F)cc2)ccc1OCc1ccccc1 | . | . | . | 15% | . | .
Cc1c(Cl)cccc1N=Cc1ccc([N+](=O)[O-])s1 | 14% | ? | 32µM* | -6% | 10% | 3%
S=C(NCc1ccc(Cl)cc1Cl)NC1CCCCC1 | 17% | 1% | -26% | 40µM* | 8% | 15%
C[C@@](N)(C(=O)O)c1ccc(P(=O)(O)O)cc1 | . | . | . | 13µM* | . | .
Cc1sc2nc(C3CC3)nc(N3CCN(C(=O)c4ccc(Cl)cc4)CC3)c2c1C | 6% | 10% | -23% | 25µM* | 8% | -3%
CCn1nc(C(=O)Nc2ccncc2)c2ccccc2c1=O | . | . | . | -9% | . | .
COc1cc(/C=C2\SC(=S)N(NS(=O)(=O)c3ccc(C)cc3)C2=O)ccc1O | ? | ? | -26% | ? | -6% | 6%
O=[N+]([O-])c1ccccc1C(=Nc1ccccc1)c1c(O)cc(O)cc1O | 3% | -25% | -18% | 45µM* | 14% | 1%
Fc1ccc(N=c2ssnc2Cl)c(F)c1 | 13% | -7% | -31% | 7.1µM* | 0% | 3%
Cn1c(SCc2nc(N)nc(Nc3ccc(F)cc3)n2)nnc1C1CC1 | . | . | . | 6% | . | .
CCN1CC=C2C(C#N)=C(N)C(C#N)(C#N)[C@H](c3cccc(OC)c3OC)[C@H]2C1 | -20% | 6% | 32µM* | 17% | 13% | 23%
Cc1cc(C(=O)NC(C)c2ccc(F)c(F)c2)c2cnn(C(C)C)c2n1 (centres undefined) | . | . | . | -20% | . | .
Cc1cc(Cl)ccc1NC(=S)NCCc1ccc(Cl)cc1 | -15% | -21% | -1% | 22µM* | ? | 8%
CC(=O)N1CCC(C(=O)Nc2nc(-c3ccc(Br)s3)cs2)CC1 | . | . | . | -38% | . | .
Cn1c(-n2cccc2)c(-c2c(-c3ccccc3)[nH]c3c2c(=O)[nH]c(=O)n3C)c(=O)[nH]c1=O | . | . | 1% | -4% | . | .
CC1=NN(c2ccccc2)C(=O)/C1=C/c1cccs1 | 15% | -6% | -28% | -21% | 10% | -6%
